Consider 12 molecules from the supplement of paper PMC8540655.

The structures appear in SMILES notation.

The first assay has as its system Aedes aegypti larvae. As to the kind of experiment: larval motility relative to same well at 0 h (fraction); higher = more motile (less active compound), active = 0.4 or less. The following applies: 10 µM; 2 h. Here is the method: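 MMV Pandemic Response Box compounds were tested at 10 µM (1% v/v DMSO) on Aedes aegypti larvae (18-24 h after hatching, about 10 per well, 96-well plates). Motility was quantified with INVAPP (200-frame movies) at 0, 2 and 24 h. Each well's motility was divided by its own 0 h score, and the median of 3 independent screens is reported.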
As to `CC(C)Oc1cccc(NC(=O)c2ccccc2C(F)(F)F)c1`, the larval motility was 0.405 (inactive).
Turning to `CCN1CCN(Cc2nc3ccc([N+](=O)[O-])cc3c(=O)n2-c2ccccc2F)CC1`, the larval motility is 0.54 (inactive).
Still for that read-out and setting: next, `C[N+]1(C)CCCC(OC(=O)C(O)(c2ccccc2)c2ccccc2)C1` (centres undefined): 0.776 (inactive).
Turning to `NC1(C(=O)O)CCP(=O)(O)CC1` (centres undefined), the larval motility is 0.238 (active).
As for `O=C(NC12CC3CC(CC(C3)C1)C2)c1cc2ccccc2[nH]1`, the larval motility is 0.685 (inactive).
Turning to `COc1ccccc1CN[C@H]1C2CCN(CC2)[C@H]1C(c1ccccc1)c1ccccc1`, the larval motility is 0.829 (inactive).
Turning to `CCCCc1ccc(C(=O)O)nc1`, the larval motility was 0.853 (inactive).
For `Nc1c(C(=O)NCc2ccco2)c2nc3ccccc3nc2n1CCN1CCCCC1`, the larval motility was 0.782 (inactive).
As to `COC(=O)Nc1nc2ccccc2[nH]1`, the larval motility is 0.867 (inactive).
In the case of `CN1C(=O)C(c2ccccc2)C(=O)N(c2ccccc2)c2cc(C(F)(F)F)ccc21` (centres undefined), the larval motility is 0.796 (inactive).
On the same count and under the same terms, the value for `C[C@@]1(O)[C@H](O)[C@@H](CO)O[C@H]1n1ccc2c(N)ncnc21` was 0.65 (inactive); that for `COc1cc(C(C)(C)CCCC(C)C)cc(OC)c1OC` was 1.11 (inactive).

Still in this assay, the particulars now being: 10 µM; 24 h.
For the molecule `CC(C)Oc1cccc(NC(=O)c2ccccc2C(F)(F)F)c1`, the larval motility was 0.543 (inactive).
Consider `CCN1CCN(Cc2nc3ccc([N+](=O)[O-])cc3c(=O)n2-c2ccccc2F)CC1`, for which the larval motility was 2.49 (inactive).
Still for that read-out and setting: next, `C[N+]1(C)CCCC(OC(=O)C(O)(c2ccccc2)c2ccccc2)C1` (centres undefined): 0.656 (inactive); `NC1(C(=O)O)CCP(=O)(O)CC1` (centres undefined): 1.44 (inactive).
As for `O=C(NC12CC3CC(CC(C3)C1)C2)c1cc2ccccc2[nH]1`, the larval motility is 1.27 (inactive).
For `COc1ccccc1CN[C@H]1C2CCN(CC2)[C@H]1C(c1ccccc1)c1ccccc1`, the larval motility was 0.616 (inactive).
For the molecule `CCCCc1ccc(C(=O)O)nc1`, the larval motility is 0.63 (inactive).
The same measure, in the same setting: the value for `Nc1c(C(=O)NCc2ccco2)c2nc3ccccc3nc2n1CCN1CCCCC1` was 0.543 (inactive); that for `COC(=O)Nc1nc2ccccc2[nH]1` was 0.986 (inactive).
Regarding `CN1C(=O)C(c2ccccc2)C(=O)N(c2ccccc2)c2cc(C(F)(F)F)ccc21` (centres undefined), the larval motility was 0.84 (inactive).
On the same count and under the same terms, next, `C[C@@]1(O)[C@H](O)[C@@H](CO)O[C@H]1n1ccc2c(N)ncnc21`: 0.788 (inactive); `COc1cc(C(C)(C)CCCC(C)C)cc(OC)c1OC`: 1.04 (inactive).
